Common to all, as to experiment: protein-binding microarray (PBM); PBM: ~300 nM protein, 6 mM HEPES pH 7.8, 80 mM KCl, 0.5 mM EDTA, 0.5 mM EGTA, 6% glycerol, 35 ng/ul poly-dIdC, 1% milk, 1 h, room temperature; Ap Aiptasia and Nv Nematostella (sea anemones) / Co Capsaspora / Aq Amphimedon (sponge) / Dm Drosophila / Hu human; RHD is the Rel homology domain; high values mean tight binding
Holding throughout (conditions): dsDNA, one strand shown

For one assay, the target named is T1, GST-Ap-NF-kB RHD (Exaiptasia pallida (Aiptasia), UniProt A0A913YAJ5 2-422).
T1 sequence: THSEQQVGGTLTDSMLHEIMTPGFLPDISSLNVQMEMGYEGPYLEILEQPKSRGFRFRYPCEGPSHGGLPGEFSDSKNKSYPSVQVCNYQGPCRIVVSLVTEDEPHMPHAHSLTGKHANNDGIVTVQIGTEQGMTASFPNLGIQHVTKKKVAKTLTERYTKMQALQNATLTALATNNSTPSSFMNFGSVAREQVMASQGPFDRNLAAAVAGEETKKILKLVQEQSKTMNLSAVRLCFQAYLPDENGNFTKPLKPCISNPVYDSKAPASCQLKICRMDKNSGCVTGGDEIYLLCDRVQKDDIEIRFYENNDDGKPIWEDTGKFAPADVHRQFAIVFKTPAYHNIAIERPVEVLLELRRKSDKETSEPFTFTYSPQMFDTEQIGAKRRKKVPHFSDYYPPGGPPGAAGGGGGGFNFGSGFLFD

Assay [1] concerns the target T2, GST-Nv-NF-kB (Ser allele) (Nematostella vectensis, UniProt A7UNT2 2-411).
T2 sequence: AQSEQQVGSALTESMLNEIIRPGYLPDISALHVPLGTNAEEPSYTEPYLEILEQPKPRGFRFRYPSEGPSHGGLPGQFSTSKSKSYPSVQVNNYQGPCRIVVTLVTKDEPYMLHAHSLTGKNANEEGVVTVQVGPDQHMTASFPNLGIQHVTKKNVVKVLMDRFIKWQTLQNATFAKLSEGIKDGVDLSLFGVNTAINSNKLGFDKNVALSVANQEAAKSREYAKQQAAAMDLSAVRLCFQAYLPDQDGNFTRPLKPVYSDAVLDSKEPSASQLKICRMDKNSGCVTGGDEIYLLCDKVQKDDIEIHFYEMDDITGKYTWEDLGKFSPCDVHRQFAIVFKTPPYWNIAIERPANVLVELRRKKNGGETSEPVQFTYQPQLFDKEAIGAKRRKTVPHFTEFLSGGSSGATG

Another assay deals with T3, GST-Co-NF-kB (Capsaspora owczarzaki, UniProt F1ARL5 200-546).
T3 sequence: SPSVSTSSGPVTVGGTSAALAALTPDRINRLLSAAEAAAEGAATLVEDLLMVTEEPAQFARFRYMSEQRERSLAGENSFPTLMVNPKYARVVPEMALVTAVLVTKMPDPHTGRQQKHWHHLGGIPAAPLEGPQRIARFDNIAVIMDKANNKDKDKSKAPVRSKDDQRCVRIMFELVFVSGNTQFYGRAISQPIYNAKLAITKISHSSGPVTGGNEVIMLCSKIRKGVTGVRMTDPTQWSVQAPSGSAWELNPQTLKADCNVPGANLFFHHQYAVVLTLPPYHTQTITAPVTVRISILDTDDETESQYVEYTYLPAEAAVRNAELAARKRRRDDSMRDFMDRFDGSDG

The next assay concerns the target T4, GST-Aq-NF-kB (Amphimedon queenslandica, UniProt A9Y5G7 2-389).
T4 sequence: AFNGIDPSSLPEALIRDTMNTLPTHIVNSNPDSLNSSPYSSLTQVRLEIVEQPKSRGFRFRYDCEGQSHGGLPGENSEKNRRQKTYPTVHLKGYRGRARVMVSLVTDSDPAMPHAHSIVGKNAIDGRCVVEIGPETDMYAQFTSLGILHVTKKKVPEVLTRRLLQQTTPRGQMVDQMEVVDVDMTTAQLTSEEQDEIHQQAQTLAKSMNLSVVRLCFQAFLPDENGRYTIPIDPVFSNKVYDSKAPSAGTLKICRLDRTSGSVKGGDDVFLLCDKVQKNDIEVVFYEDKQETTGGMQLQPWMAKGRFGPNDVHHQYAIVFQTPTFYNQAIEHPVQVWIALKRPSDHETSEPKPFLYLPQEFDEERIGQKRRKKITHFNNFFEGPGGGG

The target in a further assay is GST-Hu-p50 (Homo sapiens, UniProt P19838 7-356).
For assay [2], the target named is T5, GST-Nv-NF-kB (Cys allele) (Nematostella vectensis, UniProt E5G601 2-411).
T5 sequence: T2 sequence with R21Q, S66C, N207S, Q215E, A217V, K225E, E268A, E399D

The next assay addresses T6, GST-Dm-Relish (Drosophila melanogaster, UniProt Q94527 99-473).
T6 sequence: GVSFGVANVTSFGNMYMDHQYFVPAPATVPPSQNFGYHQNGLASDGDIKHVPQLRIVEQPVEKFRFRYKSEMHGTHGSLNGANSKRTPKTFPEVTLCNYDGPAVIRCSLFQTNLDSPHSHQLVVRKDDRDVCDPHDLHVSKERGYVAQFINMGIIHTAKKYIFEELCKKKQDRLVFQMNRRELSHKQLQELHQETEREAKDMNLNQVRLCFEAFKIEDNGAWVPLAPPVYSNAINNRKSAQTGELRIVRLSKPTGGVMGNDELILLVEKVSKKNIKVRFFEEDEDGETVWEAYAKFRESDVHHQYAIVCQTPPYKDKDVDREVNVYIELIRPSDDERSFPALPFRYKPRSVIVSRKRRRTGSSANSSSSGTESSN

Positions count from the first letter of the chain named.

Sequence of GST-Hu-p50 (P19838 7-356): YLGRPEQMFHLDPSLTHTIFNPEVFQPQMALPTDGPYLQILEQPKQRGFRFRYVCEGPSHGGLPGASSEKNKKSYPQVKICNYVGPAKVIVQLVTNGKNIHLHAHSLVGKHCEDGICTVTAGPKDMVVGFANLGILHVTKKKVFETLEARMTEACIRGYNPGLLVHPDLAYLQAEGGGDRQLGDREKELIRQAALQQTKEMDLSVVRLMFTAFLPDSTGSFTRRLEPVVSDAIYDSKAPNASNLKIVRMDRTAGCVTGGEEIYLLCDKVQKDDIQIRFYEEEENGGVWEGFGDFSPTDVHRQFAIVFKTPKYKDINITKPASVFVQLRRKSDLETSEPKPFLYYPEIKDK

Take “CCGATTAACATCACCCGGGTAAATGATGTTAATCGGGTCTTGATTCGCTTGACGCTGCTG”: the binding signal with GST-Ap-NF-kB RHD amounted to 1.42 z-score; in assay [1], 1.15 z-score; with GST-Co-NF-kB, 2.41 z-score; with GST-Aq-NF-kB, 1.02 z-score; in the assay with GST-Hu-p50, 1.11 z-score.

As for “CCGATTAACATCAGGGGTAGAACTGATGTTAATCGGGTCTTGATTCGCTTGACGCTGCTG”, the binding signal amounted to 1.85 z-score with GST-Ap-NF-kB RHD; 1.11 z-score in assay [1]; 5.07 z-score in the assay with GST-Co-NF-kB; 1.92 z-score in the assay with GST-Aq-NF-kB; 1.99 z-score in the assay with GST-Hu-p50.

As for “CCGATTAACATCAGAATACCCCCTGATGTTAATCGGGTCTTGATTCGCTTGACGCTGCTG”, the binding signal with GST-Ap-NF-kB RHD came to 7.89 z-score; in assay [2], 5.69 z-score; with GST-Co-NF-kB it was 4.84 z-score; with GST-Dm-Relish, 5.26 z-score; in the assay with GST-Aq-NF-kB, 5.57 z-score; with GST-Hu-p50, 5.27 z-score.

In the case of “CCGATTAACATCAGGGAGTGCCCTGATGTTAATCGGGTCTTGATTCGCTTGACGCTGCTG”, the binding signal with GST-Ap-NF-kB RHD was 2.83 z-score; in assay [2] it was 2.18 z-score; in the assay with GST-Dm-Relish, 3.85 z-score; with GST-Aq-NF-kB, 5.66 z-score; with GST-Hu-p50, 1.98 z-score.

On to “CCGATTAACATCACGGAAATACCTGATGTTAATCGGGTCTTGATTCGCTTGACGCTGCTG”, for which the binding signal in the assay with GST-Ap-NF-kB RHD was found to be 1.01 z-score; in assay [1], 1.39 z-score; with GST-Dm-Relish, 2.56 z-score; with GST-Aq-NF-kB, 4.47 z-score; in the assay with GST-Hu-p50, 1.12 z-score.

Regarding “CCGATTAACATCAGAAATTACCCTGATGTTAATCGGGTCTTGATTCGCTTGACGCTGCTG”, the binding signal in the assay with GST-Ap-NF-kB RHD was 3.88 z-score; in assay [2], 6.24 z-score; with GST-Co-NF-kB it was 2.87 z-score; with GST-Dm-Relish it was 4.39 z-score; with GST-Aq-NF-kB it was 5.95 z-score; with GST-Hu-p50, 4.72 z-score.

“CCGATTAACATCAGGGGGTATTATGATGTTAATCGGGTCTTGATTCGCTTGACGCTGCTG”: the binding signal with GST-Ap-NF-kB RHD is 7.58 z-score; in assay [2], 5.39 z-score; with GST-Co-NF-kB it was 4.88 z-score; with GST-Dm-Relish, 4.91 z-score; with GST-Aq-NF-kB, 5.8 z-score; with GST-Hu-p50, 5.39 z-score.

In the case of “CCGATTAACATCAGGAAAGGCCCTGATGTTAATCGGGTCTTGATTCGCTTGACGCTGCTG”, the binding signal with GST-Ap-NF-kB RHD worked out at 2.38 z-score; in assay [2], 2.62 z-score; in the assay with GST-Dm-Relish, 5.48 z-score; in the assay with GST-Aq-NF-kB, 5.31 z-score; with GST-Hu-p50, 2.61 z-score.

Consider “CCGATTAACATCAGAAAAACACCTGATGTTAATCGGGTCTTGATTCGCTTGACGCTGCTG”, for which the binding signal in the assay with GST-Ap-NF-kB RHD stood at 2.56 z-score; in assay [2], 3.55 z-score; with GST-Dm-Relish, 3.66 z-score; with GST-Aq-NF-kB it was 3.91 z-score; with GST-Hu-p50 it was 5.37 z-score.

In the case of “CCGATTAACATCAGGACATACCCTGATGTTAATCGGGTCTTGATTCGCTTGACGCTGCTG”, the binding signal came out at 1.92 z-score in the assay with GST-Ap-NF-kB RHD; 2.84 z-score in assay [2]; 2.79 z-score with GST-Dm-Relish; 5.54 z-score in the assay with GST-Aq-NF-kB; 1.78 z-score in the assay with GST-Hu-p50.

On to “CCGATTAACATCAAATCCCCCCCTGATGTTAATCGGGTCTTGATTCGCTTGACGCTGCTG”, for which the binding signal in the assay with GST-Ap-NF-kB RHD was 8.93 z-score; in assay [1], 9 z-score; with GST-Co-NF-kB it was 9.25 z-score; with GST-Dm-Relish, 7.98 z-score; in the assay with GST-Aq-NF-kB it was 6.62 z-score; in the assay with GST-Hu-p50 it was 6.87 z-score.

With “CCGATTAACATCAGGAAGATCCCTGATGTTAATCGGGTCTTGATTCGCTTGACGCTGCTG”, the binding signal was determined as 3.43 z-score with GST-Ap-NF-kB RHD; 1.84 z-score in assay [2]; 2.71 z-score in the assay with GST-Dm-Relish; 5.44 z-score in the assay with GST-Aq-NF-kB; 1.57 z-score in the assay with GST-Hu-p50.

In the case of “CCGATTAACATCACGGGAAGCCCTGATGTTAATCGGGTCTTGATTCGCTTGACGCTGCTG”, the binding signal in the assay with GST-Ap-NF-kB RHD is 2.49 z-score; in assay [2], 1.91 z-score; in the assay with GST-Dm-Relish, 7.08 z-score; in the assay with GST-Aq-NF-kB it was 4.42 z-score; in the assay with GST-Hu-p50, 1.11 z-score.

The values above are taken from publication PMC5700166.
